Source: PubChem BioAssay (Broad Institute)
GSIS activator – GLuc luminescence reporter in INS-1E cells, primary screen for activators of glucose-dependent secretion of insulin; INS-1E GLuc reporter insulin secretion, 2-3 h; activation, % at 16.6 µM; 370,000 tested, 0.61% active; AID 743287;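 active means lowest replicate activation of at least 40%, so every replicate reaches that level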;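 further: 0% = median of neutral control wells and 100% = median of IBMX positive control wells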
RAD52 inh – blocks human RAD52 DNA annealing. 360,000 tested, 0.46% active. inhibition, % at 18.7 µM. P43351. recombinant RAD52 DNA annealing, FRET fluorescence;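 active means every replicate showing at least 50% inhibition; inconclusive means mean inhibition at least 50% but not in every replicate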
Target sequence (P43351 whole entry, looked up): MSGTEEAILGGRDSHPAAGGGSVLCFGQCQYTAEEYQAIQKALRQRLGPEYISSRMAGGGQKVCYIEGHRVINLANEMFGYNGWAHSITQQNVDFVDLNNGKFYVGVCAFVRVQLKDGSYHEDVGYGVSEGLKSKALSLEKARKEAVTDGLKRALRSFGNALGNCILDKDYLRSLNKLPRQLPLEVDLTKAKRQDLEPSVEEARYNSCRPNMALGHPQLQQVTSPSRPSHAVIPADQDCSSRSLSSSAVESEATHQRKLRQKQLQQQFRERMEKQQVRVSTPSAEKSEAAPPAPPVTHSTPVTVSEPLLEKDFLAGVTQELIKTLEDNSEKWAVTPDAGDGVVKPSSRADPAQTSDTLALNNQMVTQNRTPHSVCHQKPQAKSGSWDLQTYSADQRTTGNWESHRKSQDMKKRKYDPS
dFosB act – activators of mouse delta FosB homodimer; P13346; purified delta FosB, TAMRA-CDK5 oligo fluorescence polarization; percent of positive-control signal above neutral wells; activation, % at 25 µM; 340,000 tested, 0.99% active; AID 493131;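 active means mean activation above about 17%, with every replicate also reaching it, limit read from the data, passing the limit was not always enough; inconclusive means only one of the two conditions met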
MLL AF4-AF9 inh – blocks AF4 peptide binding to human AF9. P42568. inhibition, % at 10 µM. AlphaScreen, biotin-AF4 peptide binding to FLAG-AF9. 350,000 tested, 0.47% active. AID 651704;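 active means every replicate reaching a set inhibition limit, whatever the replicate mean, cut at about 25% in these data; inconclusive means mean inhibition reaches that limit but some replicates miss it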;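 further: 0% = plate neutral control median and 100% = total signal loss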
DENV2 CPE rescue – DENV2-induced cell death inhibition; DENV2-infected cells, cytopathic effect rescue, plate reader; CPE inhibition, % at 9.99 µM; 350,000 tested, 1.7% active; in the data active means CPE inhibition above about 20%, passing the limit was not always enough; inconclusive means no clear call, values can overlap the other calls; tested in BHK-21 cells;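 further: 0% = median of neutral control wells and 100% = median of positive control wells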
RAD54 branch – blocks human RAD54 Holliday junction branch migration | 360,000 tested, 0.14% active | Q92698 | inhibition, % at 10.4 µM | FAM/BHQ fluorescence;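 active means mean normalized replicate activity at least 40 and at least half of replicates scoring 40 or more; inconclusive means only one of the two criteria met; inactive means mean below 40 and under half of replicates reaching 40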;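 further: 0% = median of neutral control wells and 100% = median of positive control wells; inhibitors cause a drop in the FAM fluorescence signal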
RAD52 DNA ctr – counter-screen for RAD52 inhibitors: DNA binding compounds | shares compounds with RAD52 inh | Salmon sperm DNA/acridine orange FP displacement | AC50, µM | 1,000 tested, 8% active | AID 652128;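 active means fitted half-maximal concentration for signal loss at or below twice the highest dose tested, in every separate run, actives reach about 64 µM in these data; inconclusive means runs disagree, or flat partial signal loss, or poor fit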
Starred values were filed as active, the others as inactive; i = inactive; ? = inconclusive; nt = no result given. Most compounds without a hit are left out; they make up all but 3.1% or so of the library.

SMILES	GSIS activator	RAD52 inh	dFosB act	MLL AF4-AF9 inh	DENV2 CPE rescue	RAD54 branch	RAD52 DNA ctr
O=C(C[C@@H]1C=C[C@H](NC(=O)Nc2ccc3c(c2)OCO3)[C@H](CO)O1)NCCCN1CCOCC1	3	-5	nt	0	2	3	nt
O=C(CSc1nc2ccccc2c(=O)n1-c1ccccc1)NCc1ccco1	6	nt	-4	nt	nt	-4	nt
Cc1cc(C)n(-c2ncnc3sc4c(c23)CCCC4)n1	48	5	-2	-1	7	nt	nt
NCC[C@H](O)C(=O)N[C@@H]1C[C@H](N)[C@@H](O[C@H]2O[C@H](CN)[C@@H](O)[C@H](O)[C@H]2O)[C@H](O)[C@H]1O[C@H]1O[C@H](CO)[C@@H](O)[C@H](N)[C@H]1O	nt	57*	8	62*	?	100*	i
C#CCOCCOCCOCCNc1nc(N2CCN(C(=O)C([C@@H](C)O)n3cc([C@@H](N)CCCCN)nn3)CC2)nc(N2CCN(C(=O)[C@H](CCCCN)n3cc([C@@H](N)[C@H](C)CC)nn3)CC2)n1 (stereo partly drawn)	10	72*	7	59*	-1	28	i
CC[n+]1c(C)cc2c(sc3ccccc32)c1C	nt	57*	-5	-3	-2	nt	i
O=S(=O)(c1ccc2ccccc2c1)N1CCN(Cc2ccc(OCCO)cc2)CC1	nt	-9	nt	0	5	6	nt
N#Cc1ccc(-c2ccc([C@@H]3[C@@H](CO)N4CCCCN(S(=O)(=O)c5ccccc5)C[C@H]34)cc2)cc1	-18	-1	nt	2	10	-2	nt
COc1ccccc1-c1ccccc1[C@@H]1[C@@H](CO)N(C(=O)C2CCC2)[C@H]1C#N	4	-25	nt	4	-11	nt	nt
CN1CCN(c2ccc(C(CC(N)=O)NC(=O)Cc3cccc4ccccc34)cc2[N+](=O)[O-])CC1 (stereo not drawn)	29	56*	-4	-1	1	0	?
COC(=O)C[C@@H]1C[C@@H]2c3cc(NC(=O)C4CCC4)ccc3O[C@@H]2[C@H](CO)O1	8	7	nt	2	15	-2	nt
COc1ccc(S(=O)(=O)N[C@@H]2C=C[C@@H](CC(=O)NCCc3ccncc3)O[C@H]2CO)cc1	5	0	nt	1	13	5	nt
COc1ccc(-c2nc3c(C(=O)NCCN(C)C)cccc3c3ccccc23)cc1	nt	101*	-77	19	0	nt	?
OC(CNCCc1ccc(Cl)cc1)COc1ccc2ccccc2c1 (stereo not drawn)	-10	53*	4	0	nt	-5	i
CCCN1CCN(CCCNC(=O)C2CCN(c3nnc(-n4cccc4)s3)CC2)CC1	nt	nt	1	nt	nt	-6	nt
COc1ccc(-c2cc3nc(NCCCN(C)C)n(C)c(=O)c3s2)c(C)c1	32	55*	nt	2	-2	33	i
NC(=S)NN=C1c2cc(OCCN3CCOCC3)ccc2-c2ccc(OCCN3CCOCC3)cc21	6	87*	39*	12	-2	nt	i
C=CC(=O)Nc1cccc(Oc2nc(Nc3ccc(N4CCN(C)CC4)cc3OC)ncc2Cl)c1	133	95*	nt	63*	1	nt	i
Nc1nc(CN2CCCCCC2)nc(Nc2ccccc2)n1	nt	nt	-4	nt	nt	1	nt
CCC(=O)Nc1ccc2c(c1)OC[C@H](C)N(C(=O)C1CCC1)C[C@@H](C)[C@@H](OC)CN(C)C2=O	6	-6	nt	0	-6	1	nt
c1ccc2c(c1)C1=NCCN1c1ccccc1-2	6	82*	nt	0	1	nt	?
CC1CCCCN1CC(=O)Nc1ccc(N2CCCCCC2)cc1 (stereo not drawn)	-7	93*	-8	49*	10	nt	i
O=C(O)c1cc(-n2nnnc2SCc2ccc([N+](=O)[O-])cc2)ccc1Cl	nt	105*	-1	-12	13	-8	i
CN(C)CCCNc1ncnc2oc(-c3ccccc3)c(-c3ccccc3)c12	9	34	2	15	13	39	i
CCCNC(=O)CSc1nc2ccccc2c(=O)n1CCC	-16	8	-4	-1	13	nt	nt
SMILES	GSIS activator	RAD52 inh	dFosB act	MLL AF4-AF9 inh	DENV2 CPE rescue	RAD54 branch	RAD52 DNA ctr
COc1ccc2c3c(n(C)c2c1)[C@@H](CO)N(C(C)=O)CC31CN(Cc2ccc(Cl)cc2)C1	10	17	nt	7	-3	nt	nt
CC1(C)Nc2cccc3cccc(c23)N1	-11	65*	3	2	6	9	i
COc1cccc(NC(=O)CSc2nc3n[nH]c(C)c3c(=N)n2-c2cccc(OC)c2)c1	-34	nt	-4	nt	nt	7	nt
Cc1ccccc1Cn1c2ccccc2c2cnn(CC(=O)NCCCN3CCN(C)CC3)c(=O)c21	20	71*	-9	15	3	21	i
O=C(COC(=O)c1cc(=O)[nH]c2ccccc12)NCc1ccccc1	4	6	-1	-2	8	0	nt
CCN(CC)CCn1c2ccccc2c2nc3ccccc3nc21	9	89*	-33	4	-16	106*	i
